Pf growth 96h = inhibits malaria parasite growth, 96 h | Potency, µM (titrated, usually from 28.7 µM), without a hit: at the highest dose activity change, negative = inhibition, hits mostly inhibitors | P. falciparum luciferase reporter growth, 96 h | 320,000 compounds, 6.9% hits; also: potency is read from the fitted curve at half-maximal effect
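96 h incubation, 37 C, 5% CO2, of luciferase-reporter P. falciparum-infected RBCs (2% hematocrit, 0.05% parasitemia final) with test compounds; endpoint luminescence.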
HCMV inh = blocks human cytomegalovirus replication. HFF cells, HCMV-luciferase reporter, 72 h; hits give low values. activity change, negative = inhibition, % at 57.5 µM. 410,000 compounds, 4.5% hits. AID 1259415; in the data active = activity change below about -60%; inconclusive = no clear call, values can overlap the other calls; inactive = above about -39%
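Two-dose cell screen: HFF monolayers treated with compounds and infected with luciferase-expressing HCMV at 1 PFU/cell, 72 h at 37C, then lysed for luciferase measurement.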
Lassa entry inh = blocks Lassa virus binding to or entry into cells. Potency, µM (titrated, usually from 37.9 µM), without a hit: at the highest dose activity change, negative = inhibition, hits mostly inhibitors. 300,000 compounds, 1.2% hits. Lassa virus pseudotype entry inhibition, cell reporter; calls by dose curve; tested in HEK293 cells; also: potency is read from the fitted curve at half-maximal effect; nearly all actives have a fitted effect of over 50% in size
Pf growth 48h = inhibits P. falciparum growth in the first generation, 48 h. P. falciparum luciferase growth in erythrocytes, 48 h. Potency, µM (series often up to 28.7 µM), for the others: top-dose activity change, negative = inhibition, actives largely listed as inhibitors. 310,000 compounds, 5.9% hits. AID 504832; also: potency is read from the fitted curve at half-maximal effect
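Cell-based growth assay: transgenic P. falciparum expressing firefly luciferase, cultured in red cells within RPMI 1640 containing 0.5% w/v Albumax, 24 mM bicarbonate and gentamycin. A drop in luciferase activity indicates inhibition.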
HCV inhibitor = blocks hepatitis C virus; Huh7.5.1 HCVcc-Cre infection, luciferase reporter, 44 h; Potency, µM (highest dose often 41.8 µM), for the others: top-dose activity change, negative = inhibition, actives largely listed as inhibitors; AID 651820; 340,000 compounds, 3.4% hits; also: potency is read from the fitted curve at half-maximal effect
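Cells (1,000/well) were plated 4 h before compound, then infected with HCVcc-Cre virus (~0.5 moi). After 44 h further culture, infection was read as luciferase luminescence following a 15 min substrate incubation at room temperature.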
MARV entry inh = blocks Marburg virus binding to or entry into cells; Marburg virus pseudotyped entry inhibition, cell reporter; AID 540276; 300,000 compounds, 1.8% hits; Potency, µM (doses to about 37.8 µM), for the others: at the top dose activity change, negative = inhibition, usual class: inhibitors; calls by dose curve; tested in HEK293 cells; also: potency is read from the fitted curve at half-maximal effect
* = called active by the depositor; ? = inconclusive; . = not tested or not shown; ! = not confirmed by another sample; [ ] = another dose, or the depositor's remark. In the library only some 14% were active in any assay of this set; here they are far more common. Unless noted, calls follow the shape of the dose curve; as a rule, active = well fitted inhibition curve with a large enough effect; inconclusive = small, poorly fitted or top-dose-only effect, or another doubt; inactive = no such curve, though single readings can be large or run the other way. % is scaled to controls: 0 for no effect and ±100 for the full control effect.

SMILES	Pf growth 96h	HCMV inh	Lassa entry inh	Pf growth 48h	HCV inhibitor	MARV entry inh
COc1cc(CNCCCN2CCOCC2)cc(Br)c1OCc1ccc(Cl)cc1	?	-99*	.	?	1.8µM*	.
CCCC(c1nnnn1CC1CCCO1)N1CCN(c2cc(Cl)ccc2C)CC1 (stereo unspecified)	-1%	-12	?	13µM*	-20%	?
Cc1ccc(/C=N/NC(=O)CNC(=O)c2cccs2)cc1	60%	16	.	67%	-7%	.
Cc1n[nH]c2ccc([N+](=O)[O-])cc2c1=O	.	-32	.	.	.	.
Cn1ccc2c(N3CCCCC3)cc3c(c21)C1CCC3O1 (stereo unspecified)	.	7	.	.	.	?
Cc1ccc(SCc2cn3ccccc3n2)cc1	103%	?	?	139%	2%	?
CC1(C(=O)NS(=O)(=O)c2cccc(Cl)c2)CCN1C(=O)C/C=C/c1ccccc1 (stereo unspecified)	.	-25	.	.	.	.
CCOc1ccc(-c2cnc(NCc3cccc(Cl)c3)n2C)cc1	.	?	-4%[46.1 µM]	.	.	?
COc1ccccc1CCn1cnc(-c2ccc(Cl)cc2)c1CC(C)C	.	-25	.	.	.	.
CN(C)CC[C@H](c1ccc(Br)cc1)c1ccccn1	.	.	.	.	.	8.9µM*!
CCOC(=O)N1CCN(c2c(NCCCN3CCCCCC3)c(=O)c2=O)CC1	10µM*	-28	.	.	8%	.
Cc1ccc(-n2c(=O)c3c(c4cc(C)ccc4n3C)n(Cc3ccc(F)cc3)c2=O)cc1	.	12	2%[46.1 µM]	.	.	.
Cc1ccc(S(=O)(=O)N2CCN(C(=O)c3ccc(N4CCCCC4)c([N+](=O)[O-])c3)CC2)cc1	10µM*	.	?	?	?	?
Cc1ccc2[nH]cc(/C=C/c3cc[n+](C)cc3)c2c1	?	-100*	?	-1%[0.00184 µM]	?	5µM*
C/C(=N/NC(=O)CCc1ccccc1)c1ccc2c(c1)OCO2	?	9	?	7%	-14%	?
Cc1cccc(C)c1NC(=O)C(c1ccccc1)N1CCN(c2ccc(C(F)(F)F)cn2)CC1 (stereo unspecified)	.	-8	.	.	.	.
COc1ccc(-c2nnc3sc(CCN4C(=O)c5ccccc5C4=O)nn23)cc1	?	27	11%	5.2µM*	18%	-15%[46.1 µM]
Cn1c(-c2ccc(Cl)cc2)cnc1NCc1cc2c(cc1[N+](=O)[O-])OCO2	57%	-26	?	?	?	?
CC(=O)c1cc(C(C)=O)c(C)[n+](C)c1C	24%	9	14%	10µM*	1%	14%[14.2 µM]
CCC(CC)C(=O)OCC(=O)Nc1ccc(S(=O)(=O)N2CCOCC2)cc1OC	31%	-4	1%	.	3%	2%
O=C(O)CCn1c(SCCOc2ccccc2F)nc2ccccc21	10µM*	-4	.	?	20%	.
Cc1ccc(NC(=O)CCC(=O)N2Cc3ccccc3Oc3ncccc32)cc1Cl	.	8	1%[46.1 µM]	.	.	.
CCOc1ccc(-c2cnc(NCc3cccc4ccccc34)n2CCOC)cc1	-105%	25	?	?	10µM*	?
Cc1ccc(-n2cc(-c3ccc([N+](=O)[O-])cc3)[nH]c2=S)c(C)c1	-101%	-64*	0%	?	?	0%
CCOC(=O)c1c(NC(=O)c2nc(SC)ncc2Cl)sc(C)c1C	.	7	-3%[46.1 µM]	.	.	6%[46.1 µM]
SMILES	Pf growth 96h	HCMV inh	Lassa entry inh	Pf growth 48h	HCV inhibitor	MARV entry inh
Fc1cccc(NC(=S)NCCc2ccccc2)c1	222%	-79*	?	12%	-20%	?
O=C(CN1CCCC1)N/N=C/c1c(O)ccc2ccccc12	?	33	.	-68%	7.9µM*	.
CCc1nnc(NC(=O)c2nc(S(=O)(=O)Cc3ccccc3)ncc2Cl)s1	0%	-101*	?	4%	?	?
COc1cc2c(cc1NC(=O)CSc1ccc(C)cc1)oc1ccccc12	86%	20	2%	13%	10µM*	?
CC1CCN(C(=O)CSc2nc(-c3ccc(C(C)C)cc3)no2)CC1	.	7	17%[46.1 µM]	.	.	.
O=C(O)CCSc1nnc(-c2ccc(Cl)cc2Cl)o1	.	-76*	?	.	.	?
CCOc1ccc(-c2c(=O)n(OCc3ccc([N+](=O)[O-])cc3)c3ccccc3[n+]2[O-])cc1	12µM*	.	.	40%	10%	3%
Cc1cccc(C(=O)n2nc(-c3cccnc3)nc2NCc2ccccc2)c1	.	2	29%[46.1 µM]	.	.	23%[46.1 µM]
Cc1cccc(NC(=O)CSc2nnc(CNC(=O)c3c(F)cccc3Cl)o2)c1C	.	-4	-24%[46.1 µM]	.	.	-8%[46.1 µM]
CCN1/C(=C2\OC(=S)N(C)C2=O)Sc2ccccc21	21%	88	0%	34%	19%	0%
Cc1cc(C)c2c(n1)SCC(=O)N2CC(=O)Nc1c(C)cccc1C	4%	3	?	-4%	0%	2%[46.1 µM]
CCOc1ccccc1CNC(=O)C1CCCN(c2ncnc3onc(-c4ccc(F)cc4)c23)C1 (stereo unspecified)	.	4	-1%[46.1 µM]	.	.	.
CC(C)c1ccc(N2C(=O)N(Cc3ccccc3Cl)c3ccccc3S2(=O)=O)cc1	.	-22	-18%[46.1 µM]	.	.	.
CC(c1ccccc1)[n+]1ccccc1 (stereo unspecified)	12µM*	1	.	9.3µM*	?	.
CC(=O)NC(Cc1ccccc1C)C(=O)NC1CCN(C(=O)c2ccc(C)cc2)CC1 (stereo unspecified)	?	39	.	15%	4%	.
O=C(COc1ccc2oc3c(c2c1)CCCC3)Nc1cccc(Br)c1	.	-18	19%[46.1 µM]	.	.	-24%[46.1 µM]
NC(=O)C1CCN(C2=C(NS(=O)(=O)c3ccccc3)C(=O)c3ccccc3C2=O)CC1	?	0	?	?	-1%	?
N=C1/C(=C\c2ccc(Br)o2)C(=O)N=C2SC(CC(=O)N3CCCCC3)=NN12	3%	12	.	-2%	15%	.
CCCCNc1ccc2c(c1)OC[C@@H](Cc1ccccc1)NS2(=O)=O	.	1	.	.	.	.
COC(=O)Cn1cc(/C=C/c2cc[n+](C)cc2)c2ccccc21	-3%	20	.	?	-6%	.
CCOC(=O)c1cnc2c(cnn2CC)c1NN=C(C)C	?	.	3%	?	.	?
O=C(CNC(=O)c1cccs1)N/N=C/c1c(F)cccc1Cl	3%	-60*	12%	54%	5%	19%
